# Measured values as given in publication PMC4552634, “A New Set of Chemical Starting Points with Plasmodium falciparum Transmission-Blocking Potential for Antimalarial Drug Discovery” (PLoS ONE, 2015).
# In all, about 13,000 compounds went through this assay and about 3,200 (25%) showed an effect of 50% or more. This is one part of the list.
# System: P. falciparum stage V gametocytes
# Parameters: BacTiter-Glo ATP luminescence viability of purified stage V gametocytes in 384-well plates, per cent inhibition versus DMSO
# Conditions: 48 h, 5 µM; inhibitor
row,Compound,% Inhibition [%]
1,Cc1cccc(OC(C)C(=O)Nc2cc(C(F)(F)F)ccc2N2CCOCC2)c1 (stereo not drawn) [TCMDC-125116],-67.15
2,CCNC[C@@H](O)[C@H](Cc1ccccc1)NC(=O)c1cc2c3c(c1)c(CC)cn3CCS(=O)(=O)N2C [TCMDC-135800],27.6
3,CC(C)(C)c1ccc2nc(-c3ccc(/C=C/C(=O)NCc4cccc(C(F)(F)F)c4)cc3)[nH]c2c1 [TCMDC-140458],-22.76
4,O=C(NC1CC1)c1ccc(Cn2c(SCc3cccc([N+](=O)[O-])c3)nc3ccccc3c2=O)cc1 [TCMDC-123577],43.52
5,O=C(Nc1ccc(S(=O)(=O)N2CCCCC2)cc1)c1cc(-c2cc(Cl)ccc2O)n[nH]1 [TCMDC-124905],-12.68
6,O=C(Nc1cccc(-c2ccc(-c3nc4ccc(F)cc4[nH]3)cc2)c1)c1ccncc1 [TCMDC-136961],-22.91
7,COc1ccc2nccc(C(=O)NC3CCC(CCN4CCc5cc(C#N)ccc5C4)CC3)c2c1 (stereo not drawn) [TCMDC-139240],4.839
8,Cc1cccc2nc(-c3cccc(-c4ccc(C(=O)N5CCCCC5C(C)O)cc4)c3)[nH]c12 (stereo not drawn) [TCMDC-132336],92.31
9,C=CCNC(=O)CCCN=C(N)N [TCMDC-131668],6.787
10,COCCNC(=O)C1CCN(C(c2ccc(Cl)cc2)c2ccc(Cl)cc2)CC1 [TCMDC-135519],-9.136
11,Cc1cc(NC(=O)c2cccs2)ccc1OC1CCN(Cc2ccc(C#N)cc2)C1 (stereo not drawn) [TCMDC-133960],27
12,CC(C)CCNC(=N)Nc1ccc(OCCCCCOc2ccc(NC(=N)NCCC(C)C)cc2)cc1 [TCMDC-137614],113.6
13,O=C(NC1CCN(CCN2CCc3ccccc3CC2)CC1)c1ccc(-c2ccc(C(F)(F)F)cc2)cc1 [TCMDC-138831],-7.885
14,O=C(Nc1cccc(CN2CCCN(Cc3ccc(O)cc3)CC2)c1)c1cc(F)cc(F)c1 [TCMDC-141881],2.179
15,FC(F)(F)c1cccc(CCNc2nccc(NCc3ccccc3Cl)n2)c1 [TCMDC-135109],78.4
16,COc1ccccc1C1CC(c2ccc(C)cc2)=NN1C(=O)c1ccccc1 (stereo not drawn) [TCMDC-123887],21.23
17,COc1ccc2nccc(N3CCC(SCCNCc4ccc5c(n4)NC(=O)CS5)C3)c2n1 (stereo not drawn) [TCMDC-134285],-20.26
18,O=C(/C=C/c1ccc(-c2nc3cc(F)c(F)cc3[nH]2)cc1)NCc1ccc(Cl)c(Cl)c1 [TCMDC-140462],80.74
19,O=C(/C=C/c1ccc(Cl)c(Cl)c1)NC1C2CCC1CC(CN1CCC(c3c[nH]c4ccccc34)CC1)C2 (stereo not drawn) [TCMDC-139811],36.93
20,Cn1cnc(CCNC(=O)c2ccc(-c3cccc(-c4nc5ccccc5[nH]4)c3)cc2)c1 [TCMDC-132495],-19.92
21,O=C(CCC1CCCCC1=O)c1ccccc1 (stereo not drawn) [TCMDC-125845],5.946
22,Nc1nc(-c2ccccn2)nc(-n2nc(-c3cccc(C(F)(F)F)c3)cc2N)n1 [TCMDC-134026],76.36
23,COc1ccc(Cl)cc1C(=O)Nc1ccc(-c2nc3ccccc3[nH]2)cc1 [TCMDC-125808],9.6
24,CCN(CCCN1CCCCC1)c1cc(C)nc(Nc2cc(Cl)cc(Cl)c2)n1 [TCMDC-132455],8.984

row,Compound,% Inhibition [%]
1,COc1ccc(Br)cc1/C=C/C(=O)Nc1ccc2c(c1)CCCN(C)C2 [TCMDC-133717],27.94
2,CCCn1c(=N)c(C(=O)NCCc2ccccc2)cc2c(=O)n3cccc(C)c3nc21 [TCMDC-125084],4.719
3,O=C(Cc1ccccc1)NC(Nc1ccc([N+](=O)[O-])cc1)C(Cl)(Cl)Cl (stereo not drawn) [TCMDC-125789],52.36
4,CN(C)c1ccc(CN2CCC(NC(=O)c3ccc(-c4ccccc4Cl)s3)CC2)cc1 [TCMDC-134328],-0.5721
5,CN1CCN(c2ccnc3ccc(NC(=O)Nc4ccc(Cl)cc4)cc23)CC1 [TCMDC-139322],28.3
6,COc1ccc(CN=C(N)Nc2nc(-c3ccc(OCCCn4ccnc4)cc3)cs2)cc1 [TCMDC-138934],9.829
7,COc1ccc2ncc(F)c(CCN3CC[C@H](NC(=O)c4ccc5c(n4)NC(=O)CS5)[C@H](O)C3)c2n1 [TCMDC-135907],-25.82
8,CCN(CC)/C(=N/C(=N)Nc1ccc(Br)cc1)NCCCCCCN/C(=N\C(=N)Nc1ccc(Br)cc1)N(CC)CC [TCMDC-131814],118.9
9,C=C(NC(=O)c1cc(C)cc(C)c1)C(=O)OC [TCMDC-131725],5.196
10,Cc1cc2nc(-c3ccc(C(=O)NC4CCN(Cc5ccccc5)CC4)cc3)[nH]c2cc1C [TCMDC-140428],-59.23
11,COc1ccc2ccccc2c1CCCCN1CCN(CC(c2ccc(F)cc2)N2CCC2)CC1 (stereo not drawn) [TCMDC-135867],60.92
12,COC(=O)C(=C(C)C)N1C(=O)[C@@H](NC(=O)OCc2ccccc2)[C@H]1SS[C@@H]1[C@H](NC(=O)OCc2ccccc2)C(=O)N1C(C(=O)OC)=C(C)C [TCMDC-132119],84.32
13,O=C(N[C@@H](CC1CCCCC1)C(=O)NC1CC1)c1ccc(O)c(-c2cccc(C(F)(F)F)c2)c1 [TCMDC-140807],9.846
14,CN1CCCC(CN2CCN(Cc3cccc(-c4ccc(-c5nc6ccc(C(F)(F)F)cc6[nH]5)cc4)c3)CC2)C1 (stereo not drawn) [TCMDC-133882],68.4
15,O=C(O)C(F)(F)F.OC1CCCN(Cc2ccc(-c3ccc(-c4nc5ccccc5[nH]4)cc3)cc2)C1 (stereo not drawn) [TCMDC-133829],-32.2
16,Cc1cc2nc(-c3ccc(C(=O)NCCCc4ccccc4)cc3)[nH]c2cc1C [TCMDC-140429],-39.85
17,COc1ccc2nccc(N3CCC(CCNCc4ccc5c(n4)NC(=O)CS5)CC3)c2c1.Cl [TCMDC-141905],-14.76
18,CCCCc1cc(N2CCC(NC(C)=O)C2)nc(Nc2ccc(C)cc2)n1 (stereo not drawn) [TCMDC-134020],11.89
19,O=C(CC1CCCC1)N(Cc1ccc(-c2ccc(CNC3Cc4ccccc4C3)cc2)cc1)CC1CCCCN1 (stereo not drawn) [TCMDC-141446],118.1
20,COc1ccc(O)c(C(=O)c2cc(C(=O)NC3CCCCC3)c(=O)n(C3CCCCC3)c2)c1 [TCMDC-124510],4.971
21,Clc1ccc(CNc2nc(NCCc3cnc[nH]3)nc(NC3CCCCC3)n2)cc1 [TCMDC-139734],-12.92
22,O=C(Nc1ccc(OC2CCN(Cc3ccsc3)C2)c(Cl)c1)c1ccc(F)cc1 (stereo not drawn) [TCMDC-133952],22.72
23,Cc1cc(N[C@@H](Cc2ccccc2)C(=O)NCCc2ccccc2)nc(NCCc2ccccc2)n1 [TCMDC-134776],144.5
24,COc1ccc(-c2cccc(NC(=O)c3ccc(F)cc3)c2)cc1CNC(C)C [TCMDC-132608],77.83
